Screen size: about 1,400 compounds; fewer than 10 were called active. Inconclusive results (about 8%) are left out. The call rests on the fitted dose curve; in most records, active means well fitted curve in the direction sought with a large enough effect; inconclusive means small, poorly fitted or top-dose-only effect, or another doubt; inactive means no such curve, though single readings can be large or run the other way. The list is a sample of the results.
biological target: Transient receptor potential cation channel subfamily V member 1 (Homo sapiens) (UniProt Q8NER1); experiment: qHTS Assay for Compounds that Act as Potentiators of the Vanilloid Receptor 1: Hit Validation; conditions: TRPV1-expressing cells, Fluo-8 calcium influx, capsaicin EC20; series mostly up to 42.1 µM
Text: The transient receptor potential ion channel, family V, number 1, (TRPV1) is one of the most important molecular transducers of painful stimuli and a potential target for analgesic drug development. Although recent clinical trials with orthosteric antagonists have not produced a successful drug because of a hyperthermia side effect and their tendency to block thermal noxious pain, this ion channel is undeniably well placed in the pain pathway, and the idea of blocking pain signals before they enter the CNS is an excellent concept and of proven efficacy when TRPV1 agonists are used. We propose a new approach involving allosteric modulation to impose an activity-dependent constraint within the context of inflammation and tissue damage that would alter the responsiveness of the channel in a way that an orthosteric vanilloid antagonist cannot achieve. We believe that the allosteric modulator approach has not been explored for this target. The main goal of this proposal is to identify additional, new, potent allosteric modulators of TRPV1 that can be used to investigate TRPV1 function. Our recent report provides evidence of proof of concept, but the compounds are just at the edge of utility in terms of potency. […] The question of whether they can be used as analgesic agents is complex, but if suitable compounds are identified then testing for analgesic properties will be conducted. Compounds identified as agonists were re-tested in the primary screen for hit validation. NIH Chemical Genomics Center [NCGC] NIH Molecular Libraries Probe Centers Network [MLPCN] MLPCN Grant: MH089480 Assay Submitter (PI): Michael Iadarola, National Institute of Dental and Cranofacial Research
Upon TRPV1 activation in TRPV1 cells, the channel opens and extracellular cations flow through the channel into the cytosol. A calcium binding dye (Fluo-8) becomes fluorescent when bound to calcium. This dye is pre-loaded into cells and is used as a marker for calcium influx. The amount of accumulated calcium is precisely quantified using the FDSS kinetic reader and the calcium dye. For the HTS assay, freshly prepared cells are plated at a density of 2000/well in 3 ul medium in 1536-well plates and cultured overnight at 35.5C. Cells will be loaded with 1 ul of the homogeneous calcium dye (ABD Bioquest) at room temperature for 40 to 90 minutes. Plates will be loaded into the FDSS kinetic reader and a 1 sec / cycle for 10 second baseline signal will be measured. Compound library will then be added with a pintool at 23 nl and measured kinetically for 3 minutes. This portion of the read is considered the agonist portion of the screen. Following the 3 minutes of incubation, an on board pipettor will deliver 1 ul of capsaicin for a final concentration equal to the EC20. Signal will be measured kinetically for an additional 2 minutes. This portion of the read is considered the allosteric enhancer portion of the screen. The FDSS reader has a standard filter set capable of measuring calcium bound Fluo-8 (ex=480 and em=520 nm).

Sequence of Transient receptor potential cation channel subfamily V member 1 (Homo sapiens) (Q8NER1 whole entry, looked up): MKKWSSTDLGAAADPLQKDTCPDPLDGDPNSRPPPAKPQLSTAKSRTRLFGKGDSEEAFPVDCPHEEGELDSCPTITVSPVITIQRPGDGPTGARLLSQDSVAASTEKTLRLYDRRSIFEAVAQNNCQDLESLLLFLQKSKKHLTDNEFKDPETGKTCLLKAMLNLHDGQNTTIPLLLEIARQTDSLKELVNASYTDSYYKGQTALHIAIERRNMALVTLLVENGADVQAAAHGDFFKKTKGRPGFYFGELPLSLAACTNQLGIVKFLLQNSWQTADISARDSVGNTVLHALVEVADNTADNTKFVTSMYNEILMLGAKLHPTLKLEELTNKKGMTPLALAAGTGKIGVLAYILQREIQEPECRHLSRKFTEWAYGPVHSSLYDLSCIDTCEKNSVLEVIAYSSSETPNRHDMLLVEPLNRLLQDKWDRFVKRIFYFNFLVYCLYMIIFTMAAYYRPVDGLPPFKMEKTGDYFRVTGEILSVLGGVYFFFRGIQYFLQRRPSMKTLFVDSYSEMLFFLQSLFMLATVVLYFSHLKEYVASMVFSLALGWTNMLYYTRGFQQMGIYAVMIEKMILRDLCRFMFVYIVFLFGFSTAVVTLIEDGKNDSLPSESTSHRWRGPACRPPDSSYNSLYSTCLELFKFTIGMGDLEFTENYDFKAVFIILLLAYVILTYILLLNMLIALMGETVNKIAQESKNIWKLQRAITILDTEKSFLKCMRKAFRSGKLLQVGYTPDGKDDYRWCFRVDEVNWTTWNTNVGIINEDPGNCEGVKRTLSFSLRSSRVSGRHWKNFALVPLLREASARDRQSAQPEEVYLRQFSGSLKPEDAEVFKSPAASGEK

Potency, inactive:
Cc1cccnc1NC(N)=S
COc1ccc(C(=O)Nc2ccc3ncccc3c2)cc1
COCCNC(=O)CSc1nc2ccccc2c(=O)n1CC1CCCO1 (stereo not drawn)
Cc1nn(C)c(C(=O)Nc2ccc(S(=O)(=O)NC34CC5CC(CC(C5)C3)C4)cc2)c1Br
CCN(CC(=O)Nc1ccccc1OC)CC(=O)Nc1sccc1C#N
Cc1c(N=c2scc(-c3ccccc3)n2C)c(=O)n(-c2ccccc2)n1C
C(=N\Nc1nn2cnnc2c2ccccc12)/c1ccco1
CC(=O)NCC(=O)N(Cc1ccco1)C1(C(=O)NC2CCCC2)CCCCC1
O=C(N/N=C/c1cccnc1)c1ccc2c(c1)OCO2
Cc1cc(C)c(C#N)c(Cl)n1
O=C(O)c1sccc1S(=O)(=O)N1CCN(c2ccc(C(F)(F)F)cn2)CC1
O=C(Cc1nc2ccccc2[nH]1)c1ccc(Cl)cc1
COc1ccc(C(=O)N(C)C2CCCN(Cc3ccccc3F)C2)cc1OC (stereo not drawn)
COc1ccc(CNC(=O)CCSc2ccc(F)cc2)cc1OC
COc1ccc(CNC(=O)C2(CC3CC(c4ccccc4)=NO3)CCN(C(=O)C3CCCC3)CC2)cc1 (stereo not drawn)
CCOC(=O)C(Cc1ccccc1)C(=O)Nc1cccc(C)c1 (stereo not drawn)
CCC(C)Sc1cccc(-c2nc3ccc(Cl)cn3c2NCc2ccccc2)c1 (stereo not drawn)
CCNC(=O)NC(=O)C(C)OC(=O)c1cccn1C (stereo not drawn)
Cc1ncsc1CCC(=O)N1CCCC(Nc2ccc(C(C)C)cc2)C1 (stereo not drawn)
CCOc1ccc(NS(=O)(=O)c2ccc(OCC(=O)NCCCOC)cc2)cc1
CC(=O)c1cccc(NC(=S)NCCc2ccc(Cl)cc2)c1
CC(=O)NS(=O)(=O)c1ccc(NC(=O)CC(C)c2ccccc2)cc1 (stereo not drawn)
Cc1ccc(S(=O)(=O)NCC(c2cccnc2)N2CCOCC2)cc1 (stereo not drawn)
CC(C)Oc1ccc(NC(=O)c2ccncc2)cc1
O=C1c2ccc(Oc3ccc([N+](=O)[O-])cc3)cc2C(=O)N1CCCO
O=C(CSc1nc2ccccc2[nH]1)c1ccccc1F
Cc1ccc(NC(=O)CCS(=O)(=O)c2ccc3c(c2)NC(=O)C(C)S3)cc1Cl (stereo not drawn)
CCN(CC)S(=O)(=O)c1ccc(/C=C/C(=O)Nc2cccc(F)c2)cc1
CC(=O)c1cc(-c2ccc(F)cc2)n(CCC(=O)Nc2cccnc2)c1C
O=[N+]([O-])C1C(c2ccccc2)=NOC1c1ccccc1O (stereo not drawn)
CCc1ccccc1NC(=O)CCC(=O)c1cccs1
CCCCCC(=O)NC(NC(=S)N1CCOCC1)C(Cl)(Cl)Cl (stereo not drawn)
CCC(=O)Nc1cccc(NC(=O)c2ccc3c(c2)OCCO3)c1
Cc1nnc(SCC(=O)N(C)CC(=O)Nc2ccc(F)cc2)n1Cc1ccccc1
COc1ccc(NC(=O)CCCSc2nc(-c3ccco3)cc(C(F)(F)F)n2)cc1OC
COc1ccc(OC)c(NC(=O)CCN2C(=O)c3ccccc3C2=O)c1
O=C(/C=C/c1cccc2ccccc12)N1CCOCC1
Cc1cccc(C)c1OCC(=O)Nc1cccc(S(=O)(=O)N2CCCC2)c1
CS(=O)(=O)N1N=C(c2cccs2)CC1c1ccc(Cl)o1 (stereo not drawn)
O=C(O)c1coc2ccccc12
CCN1C(=O)[C@@H]2[C@H](C1=O)[C@@H]1C(=O)Nc3ccccc3C(=O)N1[C@@H]2c1ccc(Br)cc1
COc1ccccc1-c1cc2ccccc2[nH]1
Cc1cc(C)c(NS(=O)(=O)c2ccc(NC(=O)CCC(=O)O)cc2)c(C)c1
COc1ccc(N=Nc2c(C)[nH][nH]c2=O)cc1
CC(Oc1cccc(Cl)c1)C(=O)Nc1nc(-c2ccccn2)cs1 (stereo not drawn)
Cc1cc(C)c(C(=O)N2CCCC(Nc3ccc(C)c(C)c3)C2)o1 (stereo not drawn)
Cc1[nH]c2ccccc2c1-c1nc2ccccc2[nH]1
CSc1ncccc1C(=O)OCc1ccc(Br)cc1
COc1ccc(-c2nn(-c3ccccc3)cc2C(=O)NC(=S)Nc2cc(Cl)ccc2Cl)cc1
CCOCCCn1c(=S)[nH]c2cc(C(=O)N3CCC(C(N)=O)(N4CCCCC4)CC3)ccc2c1=O
CCOc1c(Nc2ccc(C(C)C)cc2)c(=O)c1=O
O=C(Cc1cccs1)Nc1cccc(-c2nnc(-c3ccco3)o2)c1
O=C(NCc1ccncc1)c1ccc(Oc2ccccc2)cc1
CC(C)C[C@H](NC(=O)c1[nH]cnc1C(=O)N[C@@H](Cc1ccccc1)C(=O)OC(C)(C)C)C(=O)OC(C)(C)C
CC(C)(C)C(=O)CSc1ncnc2c1cnn2Cc1ccccc1
CCC(CO)NCc1ccc(OCC(O)c2ccccc2)c(OC)c1 (stereo not drawn)
COc1c(O)ccc(/C=N\NC(=O)c2ccc3c(c2)OCO3)c1[N+](=O)[O-]
O=C(CCCCn1c(=O)c2ccccc2n(CC(=O)NC2CCCC2)c1=O)NCc1ccco1
CC(=O)c1cccc(NC(=O)/C(=C\c2cccnc2)NC(=O)c2ccc(C)cc2)c1
C=C(C)c1cccc(C(C)(C)NC(=O)Nc2cccnc2)c1
COCCn1cnnc1SCC(=O)Nc1cc(OC)c([N+](=O)[O-])cc1C
Cc1ccc(NC(=O)CN(C)C(C)C(=O)Nc2ccc(S(=O)(=O)N3CCCC3)cc2)cc1 (stereo not drawn)
O=C(NCc1cccnc1)c1ccc(-c2ccc(Cl)cc2)o1
CC(C)=NOCC(=O)Nn1c(COc2ccccc2)nc2ccccc2c1=O
O=C(Nc1ccc(F)cc1)c1ccc2ncsc2c1
CC(=O)Oc1ccc(/C=C/c2nc3ccccc3c(=O)o2)cc1
CCOc1ccc(OCCC(=O)N(CC(=O)Nc2ccccc2C(F)(F)F)Cc2ccco2)cc1
CN(C)/C=C/C(=O)c1nnn(C2CCCCC2)c1NC1CCCCC1
